# Reference: PubChem BioAssay AID434970 (Sanford-Burnham Center for Chemical Genomics, 2010)
# Out of some 11,000 compounds screened, about 310 (2.8%) were called active. Rule as the data show it: active = activity change below about -85%; inactive = the rest. Many of the other results were omitted from the sample, so actives are more common in it than they were.
# System: intestinal alkaline phosphatase [Mus musculus]
# Assay: activators of mouse IAP, confirmation, biochemical, luminescence, single concentration (AID 434970)
# Conditions: purified mouse IAP, CDP-Star luminescence, 30 min, at 10 µM; activation factor: measured here: IAP activation factor, stronger effect = higher value; activity change, negative = activation: stronger effect = lower value
Structure (SMILES),activation factor,"activity change, negative = activation"
CCOc1ccccc1N(CC(=O)NC1CCCCC1)S(C)(=O)=O,0.972,2.85% (inactive)
O=C(Nc1cccc(Cl)c1)Nc1ccc2c(c1)OCO2,2.46,-146% (active)
Cc1ccc(Nc2c3c(nc4ncnn24)CC(C)CC3)cc1 (configuration not stated),1.02,-2.1% (inactive)
COc1ccc(CCNC(=O)c2ccc(Cl)cc2Cl)cc1,1.19,-18.9% (inactive)
O=C(NCCc1ccccc1)c1cc(-c2ccccc2)c(N2CCOCC2)s1,1.46,-45.9% (inactive)
COC(=O)c1ccc(CNC(=O)Cn2cnc3c(NCc4ccccc4)ncnc32)cc1,0.989,1.05% (inactive)
Cc1cccc(NC(=S)NC2CC3CCCC(C2)N3CC(C)C)c1 (configuration not stated),2.45,-145% (active)
CCOc1ccccc1NC(=O)c1cccc(NC(=O)CC(c2ccccc2)c2ccccc2)c1,1.39,-39.4% (inactive)
C[C@H](CO)N1C[C@H](C)[C@@H](CN(C)S(=O)(=O)c2cccs2)Oc2ccc(NC(=O)NC3CCCCC3)cc2C1=O,2.6,-160% (active)
CN1CC(COCc2ccccc2)Oc2ccccc2S1(=O)=O (configuration not stated),1.04,-4.4% (inactive)
O=C(Nc1cccc(C(F)(F)F)c1)Nc1ccc(N2CCCC2)c(S(=O)(=O)Nc2ccccc2Cl)c1,1.67,-66.9% (inactive)
O=C(N/C=C/c1ccccc1)Nc1ccc(Cl)cc1,2.71,-171% (active)
COc1ccc(C(c2nnnn2Cc2cccs2)N2CCN(c3ccc(F)cc3)CC2)cc1OC (configuration not stated),0.985,1.5% (inactive)
Cc1cc(C)cc(NC(=O)Nc2cc(S(=O)(=O)N(C)C)ccc2C)c1,3.43,-243% (active)
Cc1ccc(NC(=O)Cn2cccc2)c(C)c1,1.01,-1.25% (inactive)
Cc1ccc(S(=O)(=O)N2CCC(C(=O)N[C@@H](C)C(=O)NC3CCCCC3)CC2)cc1,1.09,-8.65% (inactive)
c1ccc(-c2cc3c(NCC4COc5ccccc5O4)ncnc3s2)cc1 (configuration not stated),1.97,-97.1% (active)
O=C(Nc1ccc(Cl)cc1)C1CCN(C(=O)NC2CCCCC2)CC1,0.914,8.6% (inactive)
CC(=O)Nc1ccc(NS(C)(=O)=O)cc1,0.891,10.9% (inactive)
Cc1cc(C)cc(NC(=O)Nc2ccc3c(c2)N(C)C(=O)CS3)c1,2.54,-154% (active)
N#Cc1c2c(c(NCCCN3CCOCC3)n3c1nc1ccccc13)CCC2,0.904,9.6% (inactive)
CC(=O)Nc1ccc(-n2cnnn2)cc1,1.04,-3.5% (inactive)
COc1ccc(C(=O)CSc2nnnn2Cc2ccccc2)cc1,0.953,4.7% (inactive)
CCOC(=O)c1ccc(N2CCN(c3ccccc3F)CC2)c(NC(=O)Nc2cccc(OC)c2)c1,4.62,-362% (active)
Cc1cccc(CN2CCC(CNC(=O)CCNC(=O)Cn3ccc4ccccc4c3=O)CC2)c1,0.974,2.6% (inactive)
CN(CC(=O)Nc1cccc(Cl)c1)S(=O)(=O)c1ccc2[nH]c(=O)oc2c1,0.26,74.1% (inactive)

Structure (SMILES),activation factor,"activity change, negative = activation"
Cc1ccc(S(=O)(=O)N(CC(=O)Nc2cccc(N(C)S(C)(=O)=O)c2)c2ccc(Cl)c(Cl)c2)cc1,1.73,-73.1% (inactive)
C[C@@H]1CN([C@@H](C)CO)C(=O)c2cc(NC(=O)Nc3ccc4c(c3)OCO4)ccc2O[C@H]1CN(C)S(=O)(=O)c1ccc(F)cc1,1.65,-64.8% (inactive)
O=C(Cc1cccc2ccccc12)NNC(=O)Nc1cccc(Cl)c1,0.964,3.65% (inactive)
CC(NC(=S)NCc1ccc(F)cc1)C12CC3CC(CC(C3)C1)C2 (configuration not stated),4.19,-319% (active)
CCCCC(=O)Nc1ccc(F)c(Cl)c1,1.05,-5.3% (inactive)
COc1ccc(Cl)cc1C(=O)NCc1cnn(C)c1C,0.932,6.75% (inactive)
O=C(NCc1ccccc1)NC1(C(=O)N2CCCC2)CCCCC1,0.94,6% (inactive)
Cn1c(=O)cc(SCC(=O)Nc2cccnc2)c2ccccc21,0.952,4.8% (inactive)
Cc1ccc(NC(=O)Nc2ccccc2F)cc1S(=O)(=O)N1CCOCC1,1.52,-51.6% (inactive)
O=C(C1CCCN1C(=O)c1cccs1)N1CCN(Cc2ccc3c(c2)OCO3)CC1 (configuration not stated),0.924,7.55% (inactive)
O=C(Nc1cccc(Cl)c1)Nc1nc(-c2ccc(Cl)cc2)cs1,2.1,-110% (active)
Fc1ccc(CNC(=S)Nc2cccc(C(F)(F)F)c2)cc1,1.28,-27.5% (inactive)
O=c1[nH]c2ccc(S(=O)(=O)Nc3ccc(-c4nnc5n4CCCCC5)cc3)cc2o1,0.87,13% (inactive)
COc1ccc2[nH]c3c(c2c1)CCN1C(=O)C(CC(=O)NCc2cccc(C(F)(F)F)c2)C[C@H](C(=O)N2CCOCC2)[C@@]31C (some centres not stated),1.08,-8.45% (inactive)
CCOC(=O)C1=C(C)N(C[C@@H]2CC[C@@H](Cc3ccc(-c4ccccc4)cc3)O2)C(=O)NC1c1ccc(C(F)(F)F)cc1 (some centres not stated),0.924,7.6% (inactive)
Cc1cccc(OCCCSc2nc3ccccc3[nH]2)c1,1.13,-12.6% (inactive)
COc1cc(NC(=O)c2ccccc2)cc(OC)c1,0.99,0.95% (inactive)
COc1ccc(OC)c(S(=O)(=O)N2CCC(C(=O)NC(C)c3ccccc3)CC2)c1 (configuration not stated),1.03,-3.4% (inactive)
O=C(OCn1nnc2ccccc2c1=O)C1CCN(S(=O)(=O)c2cccs2)CC1,0.919,8.05% (inactive)
Cc1cc(NC(=O)C2CCN(S(=O)(=O)c3cnc[nH]3)CC2)ccc1Br,0.935,6.5% (inactive)
Cc1ccccc1NC(=S)NCCC(c1ccccc1)c1ccccc1,1.96,-96% (active)
CCOC(=O)C1=CN(Cc2cccc(F)c2)S(=O)(=O)N(CC)C1c1ccc(F)c(Cl)c1 (configuration not stated),1.1,-9.9% (inactive)
O=C(COc1c(F)c(F)cc(F)c1F)NC(=O)NC1CCCC1,1.08,-7.8% (inactive)
Cc1ccc(NC(=S)NC2CCCCC2)cc1S(=O)(=O)N(C)C,1.3,-29.9% (inactive)
CCOC(=O)C1=CN(Cc2ccco2)S(=O)(=O)N(CC)C1c1ccc(C(F)(F)F)cc1 (configuration not stated),0.893,10.7% (inactive)
